Measured values: PubChem BioAssay (NCI)
About 79,000 compounds went through this panel and 15% of them were active in at least one assay; those are over-represented in the sample as a whole. Unmarked numbers belong to inactive results. The source made the active and inactive calls. No stated cut-off is given here; in the data, active means growth inhibition above about 70%; inactive means the rest.

Assays:
[1] = NCI Yeast Anticancer Drug Screen. Data for the rad50 strain (AID 155);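 further: 0% = growth of vehicle-only cultures of the same strain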; settings: S. cerevisiae rad50 strain growth inhibition; at 50.0 µM; stronger effect = higher value
Method in brief: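 Relative growth inhibition (compound vs vehicle) was measured in yeast with a defined repair-gene alteration.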

[2] = NCI Yeast Anticancer Drug Screen. Data for the mec2-1 strain (AID 157); settings: S. cerevisiae mec2-1 strain, at 50.0 µM, stronger effect = higher value
Method in brief: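 Vehicle-treated cultures served as reference for growth inhibition of compound-exposed mec2-1 yeast.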

[3] = NCI Yeast Anticancer Drug Screen. Data for the sgs1 mgt1 strain (AID 161);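 further: 0% = growth of cultures given vehicle only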; settings: S. cerevisiae sgs1 mgt1 strain, at 50.0 µM, stronger effect = higher value
Method in brief: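 Genetically altered yeast, compound exposure, growth inhibition relative to vehicle.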

[4] = NCI Yeast Anticancer Drug Screen. Data for the cln2 rad14 strain (AID 165);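 further: 0% = growth equal to vehicle treated cultures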; settings: S. cerevisiae cln2 rad14 strain, at 50.0 µM, stronger effect = higher value
Method in brief: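 Each compound was tested on cln2 rad14 yeast. Inhibition of growth was calculated against vehicle-exposed controls.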

[5] = NCI Yeast Anticancer Drug Screen. Data for the bub3 strain (AID 167); settings: S. cerevisiae bub3 mutant strain, at 50.0 µM, stronger effect = higher value
Method in brief: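 Screening used yeast with an engineered genetic alteration affecting cell cycle control. Compound-exposed cultures were compared with vehicle cultures, and reduced growth was taken as inhibition.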

[6] = NCI Yeast Anticancer Drug Screen. Data for the mlh1 rad18 strain (AID 175); settings: S. cerevisiae mlh1 rad18 strain growth inhibition; at 50.0 µM; stronger effect = higher value
Method in brief: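 Vehicle-treated cultures served as the reference for growth inhibition in a yeast strain carrying DNA damage repair alterations exposed to each compound.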

Row | SMILES | growth inhibition [1] | growth inhibition [2] | growth inhibition [3] | growth inhibition [4] | growth inhibition [5] | growth inhibition [6]
1 | CCOc1c/c(=N\N=C(/C)c2ccc(Cl)cc2)n(C)c(=O)n1C | -13.8% | -8.5% | -10.5% | -35.2% | -6.85% | -12.7%
2 | CSc1nc2c(c(=O)[nH]1)CC(=O)N2 | 0.35% | -5.75% | -7.25% | -33.6% | -12.2% | -3.1%
3 | C=COC(=O)C(Cc1ccccc1)NC(=O)OCc1ccccc1 (stereo unspecified) | -5.2% | 10.8% | -23.2% | 10.6% | -7.65% | 6.9%
4 | C=C1C(=O)OC2/C=C(\C)C(O)CC(O)C(C)(O)CC(OC(=O)/C(C)=C/C)C12 (stereo unspecified) | -0.7% | -25.2% | -10.4% | 14.1% | 6.5% | -10.8%
5 | COC(=O)C1CCc2c(ccc3cc(OC)ccc23)C1(C)C(=O)OC (stereo unspecified) | -14.5% | -7.65% | -7.4% | -40.1% | -2.2% | -10.2%
6 | OC1COCOC1C(O)C1OCOCC1O (stereo unspecified) | 3% | 9.8% | 7.85% | 4.3% | -6.15% | 1.75%
7 | CC(C)(C)OC(=O)Cc1ccc2c(ccn2Cc2ccccc2)c1 | -26.2% | -29.6% | -10.9% | -22.1% | 4.65% | -20%
8 | CC1CC(=O)Nc2ncnc(N)c21 (stereo unspecified) | -25.1% | -2.45% | 2.3% | -4.7% | 5.3% | -9%
9 | NCCCCCC(N)=O | 45% | 32.5% | 38.8% | 21.2% | 33.5% | 33.1%
10 | Cc1cc(=O)oc2c1c(C)nn2-c1cccc(Cl)c1 | -14.5% | -13.2% | 4.05% | -60.9% | -5.1% | -1.85%
11 | CC1=C(C(=O)CC(=O)C(=O)NC2C3CC4CC(C3)CC2C4)Sc2ccccc2N1 (stereo unspecified) | -33.5% | -0.15% | -2.6% | 8.8% | -0.6% | -21%
12 | OCCN(CCO)C(Cc1ccccc1)Cc1ccccc1 | -7.9% | -9.95% | -1.7% | -11.1% | 26.4% | -22.9%
13 | CCC(C)CCOC(=O)c1ccc(N=Cc2ccc(C=Nc3ccc(C(=O)OCCC(C)CC)cc3)cc2)cc1 (stereo unspecified) | -20.5% | 2.7% | 30% | 11.6% | 43.4% | 29.9%
14 | CN(C)c1ccc(/C=C/C(=O)/C=C/c2ccc(N(C)C)cc2)cc1 | -13.5% | -2% | -13.8% | 7.6% | -12.2% | -8.9%
15 | CCOC(=O)[C@H]1Nc2ccc(Cl)cc2[C@H]2c3ccccc3O[C@H]21 | 4.85% | -22.3% | -23.1% | 8.35% | -19.7% | -19.4%
16 | O=C(O)C1CCN(C(=O)Cc2ccccc2)CC1 | -12.5% | -1.95% | -2.15% | -5.6% | 0.05% | -14.7%
17 | O/N=C(/Cc1ccccc1)c1ccccc1 | 26.6% | 33.6% | 11.1% | -17.1% | 5.15% | 17.8%
18 | [N-]=[N+]=Nc1ccc(-c2nc(N)nc(N)n2)cc1 | 11.8% | 0.35% | -2.55% | -4.75% | 6.9% | 15.2%
19 | COc1cc(C2=N/C(=C\c3ccc(Cl)c(Cl)c3)C(=O)O2)cc(OC)c1OC | -26.2% | -14.8% | 24.6% | -28.7% | -4.4% | 3.95%
20 | [N-]=[N+]=NCC(O)Cn1cnc2c(NC(=O)c3ccccc3)ncnc21 (stereo unspecified) | -14.7% | -0.15% | 0.85% | -16.1% | 8.6% | 7.2%
21 | CN(C)c1ccc(/C=C2\CCOC2=O)cc1 | 38.1% | 11.8% | 14.3% | 4.6% | 2.95% | 8.6%

Row | SMILES | growth inhibition [1] | growth inhibition [2] | growth inhibition [3] | growth inhibition [4] | growth inhibition [5] | growth inhibition [6]
22 | CC1(C)OC2OC(CNC(=O)c3ccccc3)C(O)C2O1 (stereo unspecified) | -9.05% | -4.4% | 3.05% | -3.1% | -10.3% | -18.8%
23 | Clc1ccc(OCCSCCOc2ccc(Cl)cc2)cc1 | 8.85% | -17.8% | 12.5% | -22.1% | 0.9% | 2.35%
24 | CC1(CO)CSC(Nc2ccc(Cl)c(Cl)c2)=N1 (stereo unspecified) | 19.1% | -12.9% | 37.8% | 32.5% | 20.1% | 19.1%
25 | CCOC(=O)/C=C/CI | 12.8% | -34.5% | 10.4% | 8.4% | 13.5% | 16.2%
26 | N[C@@H](CSSc1ccccc1C(=O)O)C(=O)O | -32.9% | -7.25% | -14.4% | 1.85% | 0.8% | -10.3%
27 | CN1CN(c2ccccc2)C2(CCN(c3nc4ccccc4s3)CC2)C1=O | -29.7% | -6.1% | -22.8% | -18.4% | 3.2% | -17.1%
28 | CCC(=O)Oc1ccc([N+](=O)[O-])cc1[N+](=O)[O-] | 38.6% | 30.6% | 49.3% | 26.6% | -0.5% | 21.6%
29 | CC(=O)OC(C)(C)[C@@H]1CC[C@H](C)C2=C(C1)[C@@H](C)CC2 | -13.8% | -30.9% | -23.9% | 2.05% | -16.1% | -16.1%
30 | CC1(C)N=C(N)N=C(N)N1c1ccc(C(=O)c2ccccc2)cc1 | 2.65% | -3.5% | -3.3% | -3.1% | 13.5% | 15.5%
31 | CCCN(CCCC(NC(C)=O)C(=O)NCc1ccccc1)C(=O)N(C)N=O (stereo unspecified) | -21.1% | -24.8% | -4.25% | 19.9% | -14.8% | -11.9%
32 | O=c1[nH]c2c([N+](=O)[O-])cc(Cl)cc2nc1/C=C(\O)c1ccncc1 | 42.5% | 8.75% | 42.6% | 9.45% | 18.3% | 51.4%
33 | CC(=O)Oc1ccc(-c2ccccc2)cc1 | 23.3% | 20.8% | 16% | 3.1% | 18% | 26.3%
34 | COc1nc2cc3c(cc2n2cccc12)oc1ccccc13 | 11.9% | 7.5% | -4% | 12.2% | -1.75% | -2.65%
35 | CN(c1ncc(Cc2cnc(N(C)C3CCN(Cc4ccccc4)CC3)nc2)cn1)C1CCN(Cc2ccccc2)CC1 | -0.75% | -5.95% | -12.8% | -7.95% | -2.95% | -21.8%
36 | CC1(C)N=C(N)N=C(N)N1c1ccc(-c2ccccc2)cc1 | 2.95% | 0.9% | 20.5% | -0.75% | 32.5% | 19.5%
37 | CCN(CC)C(=S)SCCCS(=O)(=O)O | 17.7% | -9.95% | 1.75% | 9.2% | 22.3% | 8.75%
38 | O=[N+]([O-])c1cc(Cl)cc2cc(Br)cnc12 | 4.2% | 15.3% | -19.9% | 3.8% | 10.5% | 4.4%
39 | CC(C)CCCC(C)C1CCC2C3CC=C4CC(OC(=O)C(Cl)(Cl)Cl)CCC4(C)C3CCC12C (stereo unspecified) | -7.65% | -7.55% | -0.7% | -27.1% | -28.1% | -5.4%
40 | CC1(C)CC[C@]2(C(=O)O)CC[C@]3(C)C(=CC[C@@H]4[C@@]5(C)CC[C@H](OC6OC(CO)C(O)C(O)C6OC6OC(CO)C(O)C(O)C6O)C(C)(C)[C@@H]5CC[C@]43C)[C@@H]2C1 (stereo partly specified) | 86.8% (active) | 86.7% (active) | 87.1% (active) | 86.2% (active) | 84.3% (active) | 83.5% (active)
41 | O=C(Nc1ccc(Cl)c(C(F)(F)F)c1)C(=O)c1c(O)c2ccccc2oc1=O | 9.85% | 4.7% | -11.7% | -38.5% | -19.1% | 5.3%
